Tests used:
Test in all cases: log2 ratio of Biotin-Ahx-Ub-VS probe labelling (fragment/DMSO); higher = less target engagement (more negative = stronger competition), active = hit call of the paper (q ≤ 0.05, log2 ratio ≤ -1)
Settings in all cases: compound concentration: 200 uM; treatment time: 3 h
[1] = molecular target: T1, ALG13 (UniProt Q9NP73)
T1 sequence (whole entry): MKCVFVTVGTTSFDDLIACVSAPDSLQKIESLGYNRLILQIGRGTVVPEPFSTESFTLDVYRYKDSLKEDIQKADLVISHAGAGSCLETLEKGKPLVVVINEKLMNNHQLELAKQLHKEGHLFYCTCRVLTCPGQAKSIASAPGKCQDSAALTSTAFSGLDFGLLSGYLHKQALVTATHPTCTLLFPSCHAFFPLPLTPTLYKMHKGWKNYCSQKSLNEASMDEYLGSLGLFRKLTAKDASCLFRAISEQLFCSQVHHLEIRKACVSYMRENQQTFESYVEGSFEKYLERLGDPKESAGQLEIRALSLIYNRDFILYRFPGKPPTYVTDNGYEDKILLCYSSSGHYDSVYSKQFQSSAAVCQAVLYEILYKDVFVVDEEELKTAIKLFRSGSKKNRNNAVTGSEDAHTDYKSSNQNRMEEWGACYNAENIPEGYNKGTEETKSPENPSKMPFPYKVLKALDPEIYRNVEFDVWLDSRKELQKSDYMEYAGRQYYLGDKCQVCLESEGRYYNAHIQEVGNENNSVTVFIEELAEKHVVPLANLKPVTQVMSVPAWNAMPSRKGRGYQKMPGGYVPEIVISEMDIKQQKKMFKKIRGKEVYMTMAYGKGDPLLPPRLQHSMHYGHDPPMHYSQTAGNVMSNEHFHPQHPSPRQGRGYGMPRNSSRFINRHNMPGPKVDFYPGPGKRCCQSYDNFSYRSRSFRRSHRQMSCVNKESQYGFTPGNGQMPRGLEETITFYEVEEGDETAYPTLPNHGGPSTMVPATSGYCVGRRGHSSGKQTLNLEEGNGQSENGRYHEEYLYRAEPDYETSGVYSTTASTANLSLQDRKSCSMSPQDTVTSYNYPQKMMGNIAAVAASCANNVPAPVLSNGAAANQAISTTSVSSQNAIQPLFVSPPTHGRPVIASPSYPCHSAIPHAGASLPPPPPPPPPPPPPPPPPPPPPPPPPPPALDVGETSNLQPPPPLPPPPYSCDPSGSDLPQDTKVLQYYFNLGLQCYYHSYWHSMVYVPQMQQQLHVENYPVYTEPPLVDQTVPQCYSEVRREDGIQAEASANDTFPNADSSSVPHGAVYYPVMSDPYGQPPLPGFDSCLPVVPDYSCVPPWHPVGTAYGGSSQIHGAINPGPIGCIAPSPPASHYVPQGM
Summary of the method: (§1)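 Average log2 ratios of fragment over vehicle were obtained by unpaired t-test from global-median-normalised Spectronaut label-free quantities. Proteins with ≥2 unique peptides were included. HEK293T lysate (495 µg per sample) was treated in triplicate with fragment at 200 µM or vehicle for 3 h, then with Biotin-Ahx-Ub-VS at 0.5 µM final for 1 h, and labelled DUBs were NeutrAvidin-enriched and run by diaPASEF LC-MS/MS.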

[2] = molecular target: ATXN3 (UniProt P54252)
ATXN3, sequence (P54252 whole entry): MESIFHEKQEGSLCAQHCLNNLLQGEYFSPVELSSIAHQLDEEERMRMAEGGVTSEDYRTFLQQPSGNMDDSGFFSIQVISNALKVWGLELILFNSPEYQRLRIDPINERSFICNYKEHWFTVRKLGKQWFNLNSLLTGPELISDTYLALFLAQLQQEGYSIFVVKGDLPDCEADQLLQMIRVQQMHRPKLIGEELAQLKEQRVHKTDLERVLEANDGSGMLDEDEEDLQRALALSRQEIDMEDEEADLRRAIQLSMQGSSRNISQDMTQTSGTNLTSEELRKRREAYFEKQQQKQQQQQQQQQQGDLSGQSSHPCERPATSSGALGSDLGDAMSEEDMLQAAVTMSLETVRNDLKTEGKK
Summary of the method: as §1

[3] = molecular target: T2, BAP1 (UniProt Q92560)
T2 sequence (whole entry): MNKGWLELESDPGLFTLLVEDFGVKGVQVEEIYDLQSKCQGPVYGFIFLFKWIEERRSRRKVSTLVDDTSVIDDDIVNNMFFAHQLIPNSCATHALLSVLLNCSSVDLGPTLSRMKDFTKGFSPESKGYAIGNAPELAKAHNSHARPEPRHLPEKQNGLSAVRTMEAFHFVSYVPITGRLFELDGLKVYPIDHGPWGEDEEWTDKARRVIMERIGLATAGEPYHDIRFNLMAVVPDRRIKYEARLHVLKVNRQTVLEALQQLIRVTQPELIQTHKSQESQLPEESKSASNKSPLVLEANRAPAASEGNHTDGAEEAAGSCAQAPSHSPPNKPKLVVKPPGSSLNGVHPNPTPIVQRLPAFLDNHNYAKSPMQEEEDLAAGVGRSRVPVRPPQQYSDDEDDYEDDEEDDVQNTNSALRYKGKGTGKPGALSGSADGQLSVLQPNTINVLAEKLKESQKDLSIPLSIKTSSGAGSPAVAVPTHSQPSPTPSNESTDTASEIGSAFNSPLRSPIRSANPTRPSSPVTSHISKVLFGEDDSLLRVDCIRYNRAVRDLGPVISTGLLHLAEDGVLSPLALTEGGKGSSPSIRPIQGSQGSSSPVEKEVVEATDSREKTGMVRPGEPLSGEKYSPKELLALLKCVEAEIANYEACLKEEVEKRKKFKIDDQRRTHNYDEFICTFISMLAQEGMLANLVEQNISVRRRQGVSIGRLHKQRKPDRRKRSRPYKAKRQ
Summary of the method: as §1

[4] = molecular target: EIF3F (UniProt O00303)
EIF3F, sequence (O00303 whole entry): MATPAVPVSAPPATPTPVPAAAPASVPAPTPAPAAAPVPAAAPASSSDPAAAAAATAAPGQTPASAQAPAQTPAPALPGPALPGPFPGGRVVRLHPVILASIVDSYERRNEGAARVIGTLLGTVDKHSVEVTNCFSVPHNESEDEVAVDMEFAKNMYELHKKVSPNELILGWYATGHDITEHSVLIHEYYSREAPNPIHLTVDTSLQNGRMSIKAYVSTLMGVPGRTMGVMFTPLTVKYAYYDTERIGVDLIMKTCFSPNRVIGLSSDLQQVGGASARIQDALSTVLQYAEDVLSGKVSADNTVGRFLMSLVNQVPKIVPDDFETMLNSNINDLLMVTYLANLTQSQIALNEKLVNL
Summary of the method: as §1

[5] = molecular target: EIF3H (UniProt O15372)
EIF3H, sequence (O15372 whole entry): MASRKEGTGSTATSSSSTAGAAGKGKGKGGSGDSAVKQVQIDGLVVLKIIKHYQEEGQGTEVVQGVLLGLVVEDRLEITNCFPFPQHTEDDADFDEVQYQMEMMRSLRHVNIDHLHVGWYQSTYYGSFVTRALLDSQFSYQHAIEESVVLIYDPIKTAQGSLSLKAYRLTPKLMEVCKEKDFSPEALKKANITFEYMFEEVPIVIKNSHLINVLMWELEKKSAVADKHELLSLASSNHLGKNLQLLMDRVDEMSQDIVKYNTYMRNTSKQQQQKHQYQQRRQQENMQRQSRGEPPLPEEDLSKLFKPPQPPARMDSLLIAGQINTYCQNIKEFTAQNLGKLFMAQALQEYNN
Summary of the method: as §1

[6] = molecular target: T3, FAM105A (UniProt Q9NUU6)
T3 sequence (whole entry): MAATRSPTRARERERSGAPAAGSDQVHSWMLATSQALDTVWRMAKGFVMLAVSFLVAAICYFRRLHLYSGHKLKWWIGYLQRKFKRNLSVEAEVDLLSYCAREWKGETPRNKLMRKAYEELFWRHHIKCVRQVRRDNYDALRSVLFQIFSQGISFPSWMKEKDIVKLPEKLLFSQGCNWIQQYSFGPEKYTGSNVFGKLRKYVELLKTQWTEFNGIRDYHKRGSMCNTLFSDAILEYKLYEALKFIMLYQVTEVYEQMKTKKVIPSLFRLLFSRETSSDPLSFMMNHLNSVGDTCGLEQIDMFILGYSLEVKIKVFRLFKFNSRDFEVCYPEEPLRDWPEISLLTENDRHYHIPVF
Summary of the method: as §1

[7] = molecular target: OTUB1 (UniProt Q96FW1)
OTUB1, sequence (Q96FW1 whole entry): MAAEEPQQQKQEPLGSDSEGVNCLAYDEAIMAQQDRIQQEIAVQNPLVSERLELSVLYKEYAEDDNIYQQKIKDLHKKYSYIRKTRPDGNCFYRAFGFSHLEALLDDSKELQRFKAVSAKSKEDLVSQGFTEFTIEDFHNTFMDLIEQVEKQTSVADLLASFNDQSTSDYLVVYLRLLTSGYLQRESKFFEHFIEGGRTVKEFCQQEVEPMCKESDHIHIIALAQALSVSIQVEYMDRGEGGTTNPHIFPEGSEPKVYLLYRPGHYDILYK
Summary of the method: as §1

[8] = molecular target: T4, OTUD4 (UniProt Q01804)
T4 sequence (whole entry): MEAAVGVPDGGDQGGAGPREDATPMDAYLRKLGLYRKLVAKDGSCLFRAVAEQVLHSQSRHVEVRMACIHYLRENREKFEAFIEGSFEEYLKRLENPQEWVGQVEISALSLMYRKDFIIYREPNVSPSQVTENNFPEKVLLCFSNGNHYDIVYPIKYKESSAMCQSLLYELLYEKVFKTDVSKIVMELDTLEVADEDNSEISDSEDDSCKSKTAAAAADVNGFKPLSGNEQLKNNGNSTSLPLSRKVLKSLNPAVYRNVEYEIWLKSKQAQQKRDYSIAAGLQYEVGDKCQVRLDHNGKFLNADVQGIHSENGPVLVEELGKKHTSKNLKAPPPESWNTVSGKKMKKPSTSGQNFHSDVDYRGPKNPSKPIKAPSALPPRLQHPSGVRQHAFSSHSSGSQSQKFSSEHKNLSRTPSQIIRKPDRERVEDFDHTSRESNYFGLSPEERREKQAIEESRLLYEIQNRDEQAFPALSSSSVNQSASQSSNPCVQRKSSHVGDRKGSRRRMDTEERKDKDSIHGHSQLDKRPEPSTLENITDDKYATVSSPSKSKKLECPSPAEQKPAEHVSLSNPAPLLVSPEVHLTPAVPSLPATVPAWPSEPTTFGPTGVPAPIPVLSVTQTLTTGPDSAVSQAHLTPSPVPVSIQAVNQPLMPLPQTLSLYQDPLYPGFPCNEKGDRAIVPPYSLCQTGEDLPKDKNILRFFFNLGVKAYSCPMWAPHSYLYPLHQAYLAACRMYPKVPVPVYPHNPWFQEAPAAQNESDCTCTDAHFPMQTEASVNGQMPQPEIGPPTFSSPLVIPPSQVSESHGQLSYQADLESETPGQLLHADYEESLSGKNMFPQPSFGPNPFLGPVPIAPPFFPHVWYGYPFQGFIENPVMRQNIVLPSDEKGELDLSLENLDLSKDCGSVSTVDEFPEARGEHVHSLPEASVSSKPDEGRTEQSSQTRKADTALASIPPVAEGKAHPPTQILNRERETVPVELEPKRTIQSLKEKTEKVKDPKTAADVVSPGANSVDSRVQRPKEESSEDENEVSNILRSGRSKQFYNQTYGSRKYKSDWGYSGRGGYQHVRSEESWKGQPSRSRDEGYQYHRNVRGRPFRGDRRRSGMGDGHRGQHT
Summary of the method: as §1

[9] = molecular target: T5, OTUD5 (UniProt Q96G74)
T5 sequence (whole entry): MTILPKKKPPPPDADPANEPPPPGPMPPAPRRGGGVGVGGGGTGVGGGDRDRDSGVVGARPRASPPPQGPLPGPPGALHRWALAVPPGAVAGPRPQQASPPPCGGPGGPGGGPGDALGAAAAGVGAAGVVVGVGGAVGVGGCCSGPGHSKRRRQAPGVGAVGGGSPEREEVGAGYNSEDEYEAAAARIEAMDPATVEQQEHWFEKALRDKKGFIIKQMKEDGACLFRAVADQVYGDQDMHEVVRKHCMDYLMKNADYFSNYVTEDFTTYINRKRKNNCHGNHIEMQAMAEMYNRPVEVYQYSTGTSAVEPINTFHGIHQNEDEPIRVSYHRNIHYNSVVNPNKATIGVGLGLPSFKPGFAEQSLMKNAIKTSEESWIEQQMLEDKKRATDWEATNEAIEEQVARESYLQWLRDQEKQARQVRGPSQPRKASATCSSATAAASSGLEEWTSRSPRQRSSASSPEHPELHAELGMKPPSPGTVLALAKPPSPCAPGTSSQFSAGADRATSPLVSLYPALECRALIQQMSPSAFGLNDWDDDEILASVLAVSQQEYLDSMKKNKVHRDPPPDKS
Summary of the method: as §1

Measured: log2 ratio of Biotin-Ahx-Ub-VS probe labelling

Cc1ccc(N(C(=O)CCl)C2C=CS(=O)(=O)C2)cc1 (centres undefined)
inactive: [1] -0.425 | [2] 0.116 | [3] -0.0645 | [4] -0.128 | [5] -0.276 | [6] 0.167 | [7] -0.0537 | [8] 0.0564 | [9] -0.00864

— the supplement of paper PMC11732987, “Enantioselective OTUD7B fragment discovery through chemoproteomics screening and high-throughput optimisation” (Communications Chemistry, 2025)
